This excerpt belongs to a sample that is enriched for hits.
HT1080NT lethal: qHTS for induction of synthetic lethality in tumor cells producing 2HG: qHTS for the HT-1080-NT fibrosarcoma cell line | HT-1080-NT fibrosarcoma viability, CellTiter-Glo ATP luminescence, 48 h | 360,000 compounds, 1.6% hits | Potency, µM (top dose mostly 46.1 µM), without a hit: top-dose activity, negative = less viability, most hits filed as cytotoxic;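 note: NT is the 2HG producing partner of a matched IDH1 knockdown line; potency is the fitted concentration of half-maximal effect; 0% = DMSO-treated cells and -100% = media-only wells without cells; nearly all actives have a fitted effect of over 55% in size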
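A 48-hour cytotoxicity screen used HT-1080-NT cells plated 2 hours before compound delivery. ATP-based CellTiter-Glo luminescence measured viability, normalized to DMSO and no-cell controls.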
HT1080 IDH1KD tx: qHTS for induction of synthetic lethality in tumor cells producing 2HG: qHTS for the HT-1080-IDH1KD cell line. HT-1080 IDH1 knockdown viability, ATP luminescence, 48 h. Potency, µM (titrated, usually from 46.1 µM), for the others: top-dose activity, negative = toxicity, actives largely listed as cytotoxic. 360,000 compounds, 2% hits;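 note: potency is the fitted concentration of half-maximal effect; 0% = DMSO wells and -100% = cell-free medium wells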
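In this qHTS, HT-1080 cells depleted of IDH1 are exposed for 48 h at 37 °C to compound titrations. Toxicity is scored from CellTiter-Glo luminescence, with DMSO as full viability and medium alone as none.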
DT40 TDP1 no CPT: qHTS for Inhibitors of human tyrosyl-DNA phosphodiesterase 1 (TDP1): qHTS in cells in absence of CPT | DT40 Tdp1-/- hTDP1 cells, no CPT, ATP luminescence, 48 h | Potency, µM (series often up to 46.2 µM), without a hit: top-dose activity change, negative = growth inhibition, usual class: inhibitors | 420,000 compounds, 15% hits | AID 686978, 2013; note: potency is the fitted concentration of half-maximal effect; nearly all actives have a fitted effect of over 55% in size
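Luminescent ATP content (CellTiter-Glo) served as the growth readout. Knockout chicken DT40 cells expressing human TDP1 were exposed to compounds without camptothecin for a minimum 48 hr at 37 °C.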
IL-1B inflam inh: qHTS for Inhibitors of Inflammasome Signaling: IL-1-beta AlphaLISA Primary Screen; THP-1 LPS/ATP IL-1B secretion, AlphaLISA, 16 h; active compounds read low; activity change, % at 57.5 µM; 360,000 compounds, 4.7% hits; AID 743279, 2014; in the data active = activity change below about -50%; inconclusive = mostly about -30% to -49%
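Secreted IL-1B measured by AlphaLISA bead assay after 16 h compound exposure of THP-1 cells; compounds (final up to 57.5 uM) added 1 h before LPS (250 ng/mL) and ATP (1.25 mM) stimulation; lower signal means less secretion.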
DT40 TDP1 CPT: qHTS for Inhibitors of human tyrosyl-DNA phosphodiesterase 1 (TDP1): qHTS in cells in presence of CPT. chicken DT40 Tdp1-/-;hTDP1 cells + 20 nM CPT, ATP luminescence, 48 h. 420,000 compounds, 12% hits. AID 686979, 2013. Potency, µM (titrated, usually from 46.2 µM), without a hit: at the highest dose activity change, negative = growth inhibition, actives largely listed as inhibitors; note: potency is the fitted concentration of half-maximal effect; nearly all actives have a fitted effect of over 55% in size
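Chicken DT40 Tdp1-/- cells stably complemented with human TDP1 were seeded at 400 cells/well in medium containing 20 nM camptothecin, exposed to pin-transferred compounds, and grown at 37 °C for at least 48 hr. Viability was read as ATP luminescence.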
ALOX12 inh: Primary qHTS assay for inhibitors of human arachidonate 12S-lipoxygenase (ALOX12): Round 2. AID 1671190, 2021. 580,000 compounds, 1.1% hits. Polyunsaturated fatty acid lipoxygenase ALOX12 (Homo sapiens), P18054. purified 12hLO, xylenol orange hydroperoxide absorbance. Potency, µM (titrated, usually from 108 µM), for the others: at the highest dose activity change, negative = inhibition, actives largely listed as inhibitors; note: potency is the fitted concentration of half-maximal effect
Target sequence (P18054 whole entry, looked up): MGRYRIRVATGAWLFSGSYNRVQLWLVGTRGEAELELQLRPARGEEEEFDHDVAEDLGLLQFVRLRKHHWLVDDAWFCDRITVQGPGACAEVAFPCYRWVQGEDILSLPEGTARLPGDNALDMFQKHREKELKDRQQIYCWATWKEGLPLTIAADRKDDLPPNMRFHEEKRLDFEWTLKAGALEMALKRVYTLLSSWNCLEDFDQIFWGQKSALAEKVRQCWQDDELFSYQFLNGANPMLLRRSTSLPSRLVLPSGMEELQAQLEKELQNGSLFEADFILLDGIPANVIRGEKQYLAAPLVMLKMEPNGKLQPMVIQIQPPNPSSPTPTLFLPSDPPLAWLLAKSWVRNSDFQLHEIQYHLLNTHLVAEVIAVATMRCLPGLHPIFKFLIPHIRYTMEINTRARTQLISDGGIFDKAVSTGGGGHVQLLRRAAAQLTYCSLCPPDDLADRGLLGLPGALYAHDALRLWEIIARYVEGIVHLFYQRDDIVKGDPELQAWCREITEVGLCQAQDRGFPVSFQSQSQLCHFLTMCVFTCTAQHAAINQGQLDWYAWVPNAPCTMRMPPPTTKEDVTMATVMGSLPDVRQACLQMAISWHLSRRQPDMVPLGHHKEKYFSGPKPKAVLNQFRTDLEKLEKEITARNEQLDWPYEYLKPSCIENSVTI
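Hydroperoxide product was detected by ferrous iron/xylenol orange as the 573 to 405 nm absorbance ratio. Arachidonic acid at 40 uM (final) was turned over for 30 min at room temperature by 150 nM human 12hLO, pH 7.0 Hepes buffer, after 15 min compound preincubation.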
* = called active by the depositor; ? = inconclusive; . = not tested or not shown; [ ] = another dose, or the depositor's remark. Unless noted, calls come from the whole dose curve; as a rule, active = well fitted curve in the direction sought with a large enough effect; inconclusive = small, poorly fitted or top-dose-only effect, or another doubt; inactive = no such curve, though single readings can be large; an effect the other way counts as inactive or inconclusive. Unless noted, % is set by controls: 0 for no effect and ±100 for the full control effect.

SMILES	HT1080NT lethal	HT1080 IDH1KD tx	DT40 TDP1 no CPT	IL-1B inflam inh	DT40 TDP1 CPT	ALOX12 inh
CC(C)C[C@@H](COCc1ccc([N+](=O)[O-])cc1)N1CCN(C(=O)c2ccc(C(F)(F)F)cc2)CCC1=O	-22%	?	16µM*	-24	?	?
COc1ccc(C2CC(c3ccc(C)cc3)=NN2C(=O)c2ccccc2)cc1 (stereo not drawn)	?	?	15µM*	?	21µM*	10%
NNc1ccc(Cc2ccc(NN)cc2)cc1	.	.	.	.	.	20µM*
Cc1cc2c(cc(C(=O)OC(C(=O)NCc3ccco3)C(C)C)n2C)o1 (stereo not drawn)	-24%	-15%	18µM*	0	26µM*	?
Cn1c(NC(=O)c2ccco2)c(-c2cccc(C(F)(F)F)c2)c(=O)c2ccccc21	.	.	.	.	.	-3%
CCN1CCN(c2oc(-c3cccc(Cl)c3)nc2C#N)CC1	.	.	.	.	.	-29%
CCN(CC)S(=O)(=O)c1cc(C(=O)Nc2ccc(Cl)cn2)ccc1C	-10%	-3%[9.24 µM]	16µM*	-54*	?	0%
[O-]/C(=C(\C(=S)Nc1ccc(SC(F)F)cc1)[n+]1ccccc1)c1ccc(Cl)cc1Cl	-10%	-19%	10µM*	-69*	10µM*	?
COc1ccc(C(=O)Nc2ccc3nc4c(c(Nc5ccc(OC)c(OC)c5)c3c2)CCCC4)c(OC)c1	.	.	2.9µM*	.	3.3µM*	3%
N#Cc1ccccc1S(=O)(=O)N1CCN(C(=O)c2cc(=O)[nH]c3ccccc23)CC1	-7%	0%	4%	32	?	0%
Cc1ccc(C(=O)OCc2nc3ccccc3o2)cc1	.	.	.	.	.	-10%
Cc1ccc(OCc2cc(C(=O)NC(C)Cc3cccc(C)n3)no2)cn1 (stereo not drawn)	-3%	0%	7.3µM*	46	13µM*	-13%
CCOC(=O)c1[nH]c2ccc(F)cc2c1NC(=O)CN1CCN(C/C=C/c2ccccc2)CC1	21µM*	26µM*	?	-79*	?	-2%
CC1CN(Cc2c(O)ccc3c2oc(=O)c2ccccc23)CC(C)O1 (stereo not drawn)	?	-7%	15µM*	-14	15µM*	5.6µM*
CS(=O)(=O)c1ccccc1C(=O)Nc1ccc(N2CCOCC2)cc1	.	.	.	.	.	-33%
CCc1ccc(NC(=O)C2CCN(S(=O)(=O)c3c(C)noc3/C=C/c3ccco3)CC2)cc1	.	.	-28%	.	?	-45%
Cc1noc([C@@H]2CN(S(=O)(=O)c3ccc(Cl)s3)C[C@H]2C(N)=O)n1	.	.	.	.	.	4%
CCN(CC)Cc1nc2c(c(=O)[nH]1)C1(CCCCC1)Cc1ccccc1-2	1%	-5%	18µM*	-16	21µM*	12%
C=C(C)CSc1nc2sc3c(c2c(=O)n1C1CCCCC1)CCN(C)C3	-21%	?	6.5µM*	.	5.8µM*	-15%
Cc1ccccc1C(OC(=O)c1nn(C)c(=O)c2ccccc12)C(F)(F)F (stereo not drawn)	.	.	.	.	.	24%
O=C(/C=C/c1ccco1)NC(=S)Nc1cccc(C(=O)O)c1	-3%	1%	2%	7	-25%	?
Cc1ccc(S(=O)Cc2ccc(C(=O)NC3CCCCCC3)o2)cc1 (stereo not drawn)	.	.	16µM*	.	?	-2%
Nc1c(C(=O)NCc2ccco2)c2nc3ccccc3nc2n1CCc1ccccc1	?	0%	?	-57*	?	?
COc1ccc(N2CCN(c3nc(Cl)nc(Nc4ccc(F)cc4)n3)CC2)cc1	-15%	-21%	18µM*	-79*	18µM*	-2%
O=C(CSc1nnc(-c2ccncc2)n1-c1ccc(Br)cc1)Nc1ccc(F)cc1	.	.	.	.	.	17%
SMILES	HT1080NT lethal	HT1080 IDH1KD tx	DT40 TDP1 no CPT	IL-1B inflam inh	DT40 TDP1 CPT	ALOX12 inh
O=c1[nH]c(CSc2nc3ccccc3o2)nc2ccccc12	.	.	.	.	.	-25%
CCOC(=O)c1ccc(NC(=O)Cn2cccc2)cc1	1%	2%	16µM*	12	15µM*	-16%
CS(=O)(=O)N(CC(=O)Nc1cc(C(F)(F)F)ccc1Cl)Cc1ccccc1	.	.	.	.	.	-6%
Cc1cc(C)c2c(=O)n(CC(=O)Nc3cccc(F)c3)sc2n1	?	?	2.3µM*	0	2.3µM*	?
CCOc1cc(/C=C/C(=O)c2ccc(Cl)c(Cl)c2)ccc1O	.	.	.	.	.	6.3µM*
COc1cccc(-c2nc(SCC(=O)Nc3nc(-c4ccccc4)c(C)s3)[nH]c(=O)c2C#N)c1	-2%	5%	-10%	13	3%	14µM*

Screening data (PubChem BioAssay)
